# Records with an inconclusive call do not appear. Values without a mark were called inactive. The source made the active and inactive calls. The call rests on the fitted dose curve; in most records, active means well fitted cell-killing curve with a large enough effect; inconclusive means small, poorly fitted or top-dose-only effect; inactive means flat fitted curve, though single readings scatter.
# Test: qHTS of pediatric cancer cell lines to identify multiple opportunities for drug repurposing: Primary screen for DAOY cells (AID 1347090); further: nearly all actives have a fitted effect of over 55% in size
# Settings: DAOY medulloblastoma viability, CellTiter-Glo luminescence, 48 h; series mostly up to 46 µM; activity change, negative = cytotoxic: at the top concentration
# From the text: Drug repurposing or repositioning has been offered as a strategy for drug development in oncology programs. This approach has special potential for childhood cancers and other rare or orphan diseases, where the expected return on new drug development has been a disincentive to pharmaceuticals.
# In this project we exploit the poly-pharmacology of drugs to discover new indications via phenotypic screening of a panel of 19 well-characterized cell lines derived from solid tumors seen in children and adolescents. The goal is to identify approved drugs with previously unrecognized anticancer properties that has the potential to reveal new mechanisms and biological processes involved in carcinogenesis or drug resistance. We employed a titration-based paradigm (quantitative high-throughput screening or qHTS), where all compounds were tested at multiple concentrations for their effect on cell viability. Concentration-response curves (CRCs) were derived directly from the primary screen, and both potency and efficacy values were used to identify compounds with robust bioactivity profiles. We screened the NIH Chemical Genomics Center (NCGC) Pharmaceutical Collection (NPC) and Mechanism Interrogation Plate (MIPE) small molecule collections of approved and investigational compounds against these cell lines; and measured metabolically active cells after 48 hours of compound treatment as a proxy for cell viability.
# Assay Submitter: Nathalia J. Martinez, National Center for Advancing Translational Sciences, National Institutes of Health, Rockville, MD, USA; email: natalia.martinez@nih.gov
# [1] Shen, M et al. Quantitative high-throughput phenotypic screening of pediatric cancer cell lines identifies multiple opportunities for drug repurposing. Oncotarget 2017 Dec 19;9(4):4758-4772. PMID 29435139.
# The cells were obtained from University of North Carolina (UNC), Pediatric Preclinical Testing Program (PPT), and Coriell Institute (CI).
# qHTS cell viability assay:
# Cells were assayed in growth media at a density of 500-1,000 cells/well. Five microliters of cells were dispensed into 1,536-well, white, solid-bottom, TC-treated plates (Greiner Bio One) using a multidrop dispenser and incubated at 37 degrees C, 5% CO2, under a humidified atmosphere for 5 hours. Twenty-three nanoliters of compounds and controls (neutral control DMSO or positive control bortezomib at final concentration of 2.3 µM) were subsequently transferred by Kalypsys pintool. For primary screens, the MIPE collection was tested at 11-point dilutions (final concentrations range from 0.78 nM to 46 µM) and the NPC collection at 8-point dilutions (final concentrations range from 0.59 nM to 46 µM). Compounds tested in follow-up screens were assayed at 11-point dilutions. Cells were incubated for 48 hours, followed by addition of 3 uL of CellTiter-Glo (Promega). After a 15 min incubation at room temperature, samples were analyzed for luminescence intensity using a ViewLux High-throughput CCD imager equipped with clear filters.
# Potency means the concentration at half of the fitted maximal effect.
SMILES,"activity change, negative = cytotoxic",Potency
Cc1ncc([N+](=O)[O-])n1CC(O)CCl (stereo not given),-4.37%,
CC1(C)CO[C@@H](CC(=O)O)CN1,3.49%,
NCCNCCNCCN,10.6%,
CC(O)CN(CCN(CC(C)O)CC(C)O)CC(C)O (stereo not given),6.07%,
O=C1O[C@H]([C@@H](O)CO)C(O)=C1O,-6.96%,
O=C1N=C(O)CN1/N=C/c1ccc(-c2ccc([N+](=O)[O-])cc2)o1,1.83%,
O=C(O)c1ccccc1O,0.0734%,
CCOc1nc2cccc(C(=O)O)c2n1Cc1ccc(-c2ccccc2-c2nn[nH]n2)cc1,1.17%,
COc1ccc2cc1Oc1cc3c(cc1OC)CC[N+](C)(C)[C@H]3Cc1ccc(cc1)Oc1c(OC)c(OC)cc3c1[C@@H](C2)[N+](C)(C)CC3,1.25%,
O=C(CCCN1CCN(c2ccccn2)CC1)c1ccc(F)cc1,-11.6%,
NC(=O)NNc1ccccc1,-1.11%,
CCN(CC)C(C)CN1c2ccccc2Sc2ccccc21 (stereo not given),12.2%,
NC(CSCC(=O)O)C(=O)O (stereo not given),0.649%,
CC(C(O)c1ccc(O)cc1)N1CCC(Cc2ccccc2)CC1 (stereo not given),-10.5%,
CC(=O)Oc1ccc(C2(c3ccc(OC(C)=O)cc3)C(=O)Nc3ccccc32)cc1,-1.95%,
Cn1c(=O)c2c(ncn2CC2OCCO2)n(C)c1=O,3.82%,
CC(=O)c1ccc2c(c1)N(CCCN(C)C)c1ccccc1S2,-7.25%,
CC12CCC(CC1)C(C)(C)O2,6.53%,
CN(C)CCC=C1c2ccccc2CCc2ccccc21,-3.74%,
Cc1cc2nc3c(=O)[nH]c(=O)nc-3n(C[C@H](O)[C@H](O)[C@H](O)CO)c2cc1C,3.76% [at 16.1 µM],

SMILES,"activity change, negative = cytotoxic",Potency
CCOC(=O)[C@H](CCc1ccccc1)N[C@@H](C)C(=O)N1C(=O)N(C)C[C@H]1C(=O)O,6.25%,
CN1[C@@H]2CC[C@H]1CC(OC(=O)C(O)c1ccccc1)C2 (stereo not given in full),-0.321%,
CCCCCCCCCCCCCCCC(=O)NCCO,-5.43%,
CC1(C)[C@@H]2CC[C@@]1(C)C(=O)C2,4.11%,
CSc1ccc2c(c1)N(CCC1CCCCN1C)c1ccccc1S2 (stereo not given),,16.8 µM (active)
Cc1cc2c(cc1S(N)(=O)=O)S(=O)(=O)CCC2,1.21%,
NC(N)=NCCC[C@H](N)C(=O)O,-2.71% [at 4.84 µM],
CCCCOc1cc(C(=O)OCCN(CC)CC)ccc1N,3.62%,
CCCn1cnc2c1c(=O)n(CCCCC(C)=O)c(=O)n2C,1.66%,
O=C(O)COc1nn(Cc2ccccc2)c2ccccc12,-3.25%,
O=C1O[C@H](CO)[C@@H](O)[C@H](O)[C@H]1O,8.04%,
NC(=O)c1ncn([C@@H]2O[C@H](CO)[C@@H](O)[C@H]2O)c1N,10%,
O=c1cc(CO)occ1O,2.54%,
O=c1cc[nH]c(=S)[nH]1,-32.4%,
N[C@H]1C(O)O[C@H](CO)[C@@H](O)[C@@H]1O (stereo not given in full),-0.0391%,
COc1cc(C)c(Cc2cnc(N)nc2N)cc1OC,1.62%,
COc1cc(C(=O)N2CCOCC2)cc(OC)c1OC,4.61%,
C[C@H]1O[C@H](O[C@H]2[C@H](O)[C@@H](O)[C@@H](O[C@H]3[C@H](O)[C@@H](O)[C@H](O)O[C@@H]3CO)O[C@@H]2CO)[C@H](O)[C@@H](O)[C@@H]1N[C@H]1C=C(CO)[C@@H](O)[C@H](O)[C@H]1O,0.995%,
OCC(CO)N[C@H]1C[C@](O)(CO)[C@@H](O)[C@H](O)[C@H]1O,9.07%,
C#CCN(C)Cc1ccccc1,12.1%,

# From PubChem BioAssay (NCATS)
